Measured values reported in PubChem BioAssay.
The source made the active and inactive calls. The rule behind the calls is not given here.

target: Pantothenate synthetase (Mycobacterium tuberculosis (strain ATCC 25618 / H37Rv)) (UniProt P9WIL5); assay: Coupled enzyme confirmation of inhibitors against recombinant Mtb PanC (AID 375); details: coupled enzyme assay; at 10 µM, active compounds read high;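 note: 0% = full reaction with vehicle and 100% = no enzyme background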
Sequence (P9WIL5 whole entry, looked up): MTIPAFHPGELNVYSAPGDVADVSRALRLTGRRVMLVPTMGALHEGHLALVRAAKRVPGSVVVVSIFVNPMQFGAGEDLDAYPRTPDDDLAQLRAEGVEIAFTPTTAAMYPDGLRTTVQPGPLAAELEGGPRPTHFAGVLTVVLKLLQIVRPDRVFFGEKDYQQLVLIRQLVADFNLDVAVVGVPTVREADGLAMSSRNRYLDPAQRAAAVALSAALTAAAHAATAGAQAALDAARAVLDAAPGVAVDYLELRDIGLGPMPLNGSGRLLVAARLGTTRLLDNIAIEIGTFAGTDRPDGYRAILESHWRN

Compound | inhibition
O=C(CCC(=O)OCC(=O)c1ccccc1)NC1CCCCC1 | 2% (inactive)
O=C(CSc1nc(-c2ccco2)cc(C(F)(F)F)n1)NCCCn1ccnc1 | 8% (inactive)
O=C1NCCCc2c1no[n+]2[O-] | 18% (inactive)
c1ccc(-c2oc3ncnc(NCCN4CCOCC4)c3c2-c2ccccc2)cc1 | 4% (inactive)
COC(=O)CCSCc1cn2cc(Cl)ccc2n1 | 0% (inactive)
Cc1ccccc1NC(=O)c1ccccc1 | 10% (inactive)
CCc1ccccc1NC(=O)c1cnc2n(c1=O)CCS2 | 2% (inactive)
Cc1nn(C(=O)c2ccccc2)c2c1C(=O)CC(C)(C)C2 | 0% (inactive)
CCOc1ccccc1C(=O)NCCC(=O)O | 2% (inactive)
CCC(=O)N1Cc2ccccc2-c2ccccc2C1=O | 0% (inactive)
O=c1cc(NCc2ccccc2)nc2n1CCCS2 | 0% (inactive)
CC1CCC2C(C1)c1sc(=O)[nH]c1SC2(C)C (stereo not given) | 2% (inactive)
COc1ccc(-c2noc(CCC(=O)Nc3nc4ccccc4s3)n2)cc1 | 0% (inactive)
Cc1ccc(-c2nc(CS(=O)CC(=O)NCCN(CC(C)C)CC(C)C)c(C)o2)cc1 (stereo not given) | 4% (inactive)
Cc1cc(NCCN2CCOCC2)n2nc(C)c(-c3ccccc3)c2n1 | 0% (inactive)
CCCCOC(=O)c1cccc(NC(=O)CC)c1 | 0% (inactive)
CCn1cc(C(=O)N2CCCC2)c(=O)c2cc(S(=O)(=O)N3CCOCC3)ccc21 | 0% (inactive)
COc1ccc2c(c1)c(CC(=O)O)c(C)n2C(=O)c1ccc(Cl)cc1 | 5% (inactive)
N#Cc1nc(COc2ccccc2Cl)oc1N1CCCCCC1 | 0% (inactive)
CN1CCN(c2nc3c(c(=O)n(C)c(=O)n3C)n2Cc2cccc3ccccc23)CC1 | 0% (inactive)

Compound | inhibition
Cc1ccccc1Cn1ccc(NC(=O)c2onc(C)c2Cl)n1 | 0% (inactive)
O=S(=O)(c1cccs1)N1CCN(Cc2nc3ccccc3s2)CC1 | 0% (inactive)
CC(NC(=O)Cc1cccs1)c1ccc2c(c1)OCO2 (stereo not given) | 0% (inactive)
CCC(=O)N1CCc2cc(S(=O)(=O)CCC(=O)Nc3ccc(F)c(F)c3)ccc21 | 0% (inactive)
CCCS(=O)(=O)N1CCN(Cc2ccc(OCc3ccccc3)c(OC)c2)CC1 | 4% (inactive)
CCCn1nc(CC(=O)O)c2ccccc2c1=O | 0% (inactive)
Cc1ccccc1-c1nc2ccccc2c(=O)n1C1CCS(=O)(=O)C1 (stereo not given) | 0% (inactive)
Cc1ccc(-c2nnc(SCC(=O)N3CC(C)CC(C)C3)o2)cc1C (stereo not given) | 0% (inactive)
Cn1cccc1C1NC(=O)c2c(sc3c2CCC(C(C)(C)C)C3)N1 (stereo not given) | 3% (inactive)
COc1cccc(-c2cc(C(F)(F)F)n3nc(N)nc3n2)c1 | 2% (inactive)
CC(=O)OCC(=O)[C@@]1(O)CC[C@H]2[C@@H]3CCC4=CC(=O)CC[C@]4(C)[C@H]3[C@@H](O)C[C@@]21C | 5% (inactive)
Cc1cc(-c2ccccc2)nc2cc(C(N)=O)nn12 | 12% (inactive)
CCOC(=O)C(C)C1(O)c2ccccc2-c2ncccc21 (stereo not given) | 0% (inactive)
NC(N)=NC(=O)c1nc(Cl)c(N)nc1N | 0% (inactive)
CCc1nnc(NC(=O)c2ccc(COc3ccc(C)cc3)o2)s1 | 1% (inactive)
Cn1cccc1Cc1nnc(SCC(=O)NCC2CCCO2)n1-c1ccc(F)cc1 (stereo not given) | 0% (inactive)
Cc1cccc(CC(=O)Nc2c3c(nn2-c2cccc(Cl)c2)CS(=O)C3)c1 (stereo not given) | 2% (inactive)
Cc1ccc(C2N(c3ccc(Cl)c(Cl)c3)C(=O)C3CCCN32)o1 (stereo not given) | 6% (inactive)
COc1ccccc1NC(=O)C1=C(C)Nc2nnnn2C1c1ccccc1OC (stereo not given) | 2% (inactive)
COC(=O)c1c(NC(=O)CCc2ccc(C)o2)sc(C)c1C | 1% (inactive)
